Data on 31 compounds can be found in PubChem BioAssay (Tox21).

The target of assay [1] is Cytochrome P450 2C19 (Homo sapiens) (UniProt P33261). The assay can be described thus: Cytochrome P450 Family 2 Subfamily C Member 19 (CYP2C19) small molecule antagonists: luciferase reporter qHTS assay (AID 1671197). For activity change, negative = inhibition: series mostly up to about 120 µM. Note: nearly all actives have a fitted effect of over 65% in size. Note: potency is the fitted concentration of half-maximal effect. In a few lines: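 Enzyme-substrate mix with proluciferin substrate (P450-Glo CYP2C19 system) preincubated with compounds 10 min at room temperature; NADPH regeneration solution added, 37C for 1 h; detection reagent stops reaction, luminescence read after 20 min. Ketoconazole positive control.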
In general terms: Reporter assays use an easily measured gene product as a stand-in for the process of interest.

In assay [2] the target is Cytochrome P450 2C9 (Homo sapiens) (UniProt P11712). The assay can be described thus: Cytochrome P450 Family 2 Subfamily C Member 9 (CYP2C9) small molecule antagonists: luciferase reporter qHTS assay (AID 1671198). For activity change, negative = inhibition: series mostly up to about 120 µM. Note: nearly all actives have a fitted effect of over 50% in size. Note: potency is the fitted concentration of half-maximal effect. In a few lines: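 P450-Glo proluciferin substrate with CYP2C9 enzyme; 10 min RT preincubation, then NADPH regeneration 1 h at 37C; luciferin detection reagent 20 min RT, luminescence in relative luminescence units.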

Assay [3] addresses Cytochrome P450 3A4 (Homo sapiens) (UniProt P08684). The assay is described as follows: Cytochrome P450 Family 3 Subfamily A Member 4 (CYP3A4) small molecule antagonists: luciferase reporter qHTS assay (AID 1671201). For activity change, negative = inhibition: series mostly up to about 120 µM. Note: nearly all actives have a fitted effect of over 50% in size. Note: potency is the fitted concentration of half-maximal effect. The method, boiled down: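 P450-Glo CYP3A4 luminescent assay: compounds preincubated 10 min at room temperature with enzyme and proluciferin substrate, NADPH regeneration added, 1 h room-temperature reaction, stopped with luciferin detection reagent; luminescence read after 20 min. Ketoconazole positive control.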

For assay [4], the target named is Acetylcholinesterase (Homo sapiens) (UniProt P22303). The assay can be described thus: Acetylcholinesterase (AChE) small molecule antagonists: fluorescence cell-based qHTS assay (AID 1347398; calls by dose curve; note: nearly all actives have a fitted effect of over 50% in size; note: potency is the fitted concentration of half-maximal effect). The conditions noted are these: Potency: AChE activity. In a few lines: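 SH-SY5Y, 2,000 cells/well, attached overnight; cmpd 30 min 37 C; acetylthiocholine/Thiolite Green cocktail 40 min RT; fluorescence Ex/Em 490/520 nm.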
For orientation: In qHTS, concentration-response curves come from the screen itself.

For assay [5], the target named is Cytochrome P450 1A2 (Homo sapiens) (UniProt P05177). The assay is described as follows: Cytochrome P450 Family 1 Subfamily A Member 2 (CYP1A2) small molecule antagonists: luciferase reporter qHTS assay (AID 1671199). For activity change, negative = inhibition: series mostly up to about 120 µM. Note: nearly all actives have a fitted effect of over 50% in size. Note: potency is the fitted concentration of half-maximal effect. The method, boiled down:
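Steps: enzyme-substrate mix dispensed; test compounds and furafylline control pinned in; 10 min room temperature; NADPH regeneration solution added, 1 h; reaction stopped with luciferin detection reagent; luminescence read after 20 min.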

Assay [6] addresses Acetylcholinesterase (Homo sapiens) (UniProt P22303). The assay is described as follows: Acetylcholinesterase (AChE) small molecule antagonists: enzyme-based qHTS assay with human liver microsomes (AID 1347399; calls by dose curve; note: nearly all actives have a fitted effect of over 60% in size). The conditions noted are these: Potency: qHTS inhibition. In a few lines:
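Recombinant human AChE (50 mU/mL in the enzyme mix) and human liver microsomes (0.25 mg/mL final) were preincubated with compound and NADPH (0.25 mg/mL final) for 30 min at 37 C. Acetylthiocholine/DTNB was then added; thiocholine was read colorimetrically after 10 min at room temperature.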

For assay [7], the target named is Cytochrome P450 2D6 (Homo sapiens) (UniProt P10635). The assay can be described thus: Cytochrome P450 Family 2 Subfamily D Member 6 (CYP2D6) small molecule antagonists: luciferase reporter qHTS assay (AID 1671196). For activity change, negative = inhibition: series mostly up to about 120 µM. Note: nearly all actives have a fitted effect of over 50% in size. Note: potency is the fitted concentration of half-maximal effect. In a few lines:
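Test chemicals meet CYP2D6 plus proluciferin substrate (10 min, RT); NADPH regenerating solution then drives turnover for 1 h. Detection reagent halts the reaction; luminescence measured after 20 min.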

The target of assay [8] is Voltage-gated inwardly rectifying potassium channel KCNH2 (Homo sapiens) (UniProt Q12809). The assay is described as follows: Human Ether-a-go-go-Related Gene (hERG) channel small molecule antagonists: fluorescence cell-based qHTS assay (AID 1671200).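 For activity change, negative = inhibition: hERG-expressing U2OS cells given a thallium stimulus after FluxOR II dye loading; series mostly up to about 77 µM.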 Note: nearly all actives have a fitted effect of over 50% in size. Note: potency is the fitted concentration of half-maximal effect. The method, boiled down: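 hERG-U2OS cells plated overnight at 37 C, loaded with FluxOR II dye 1 h at RT in dark; after 10 min, thallium stimulus added. Fluorescence (480/540 nm) read kinetically for 2 min at 1 s intervals.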
Background: Block of hERG is tested as a sign of cardiac risk.

Structures are written as SMILES. Unmarked numbers belong to inactive results. Records with an inconclusive call do not appear. Activity calls are given as the source filed them. Unless noted, calls come from the whole dose curve; as a rule, active = well fitted curve in the direction sought with a large enough effect in the repeat runs; inconclusive = weak or mixed curves; inactive = no such curve, though single readings can be large; an effect the other way counts as inactive or inconclusive.
% is set by controls: 0 for no effect and ±100 for the full control effect.

Sequence of Cytochrome P450 3A4 (Homo sapiens) (P08684 whole entry, looked up): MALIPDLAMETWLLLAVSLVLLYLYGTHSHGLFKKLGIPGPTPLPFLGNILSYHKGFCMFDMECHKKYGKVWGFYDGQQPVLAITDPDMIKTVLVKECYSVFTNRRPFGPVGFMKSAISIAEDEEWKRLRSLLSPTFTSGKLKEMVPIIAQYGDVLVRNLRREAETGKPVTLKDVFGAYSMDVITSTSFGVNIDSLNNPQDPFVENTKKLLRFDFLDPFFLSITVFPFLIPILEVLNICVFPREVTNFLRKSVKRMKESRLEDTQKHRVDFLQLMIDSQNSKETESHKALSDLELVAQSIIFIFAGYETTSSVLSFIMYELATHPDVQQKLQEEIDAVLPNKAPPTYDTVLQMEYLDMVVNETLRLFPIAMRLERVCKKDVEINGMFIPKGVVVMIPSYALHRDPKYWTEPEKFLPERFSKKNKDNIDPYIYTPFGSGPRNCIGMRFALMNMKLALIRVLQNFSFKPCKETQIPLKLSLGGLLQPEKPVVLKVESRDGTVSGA
Sequence of Cytochrome P450 2C9 (Homo sapiens) (P11712 whole entry, looked up): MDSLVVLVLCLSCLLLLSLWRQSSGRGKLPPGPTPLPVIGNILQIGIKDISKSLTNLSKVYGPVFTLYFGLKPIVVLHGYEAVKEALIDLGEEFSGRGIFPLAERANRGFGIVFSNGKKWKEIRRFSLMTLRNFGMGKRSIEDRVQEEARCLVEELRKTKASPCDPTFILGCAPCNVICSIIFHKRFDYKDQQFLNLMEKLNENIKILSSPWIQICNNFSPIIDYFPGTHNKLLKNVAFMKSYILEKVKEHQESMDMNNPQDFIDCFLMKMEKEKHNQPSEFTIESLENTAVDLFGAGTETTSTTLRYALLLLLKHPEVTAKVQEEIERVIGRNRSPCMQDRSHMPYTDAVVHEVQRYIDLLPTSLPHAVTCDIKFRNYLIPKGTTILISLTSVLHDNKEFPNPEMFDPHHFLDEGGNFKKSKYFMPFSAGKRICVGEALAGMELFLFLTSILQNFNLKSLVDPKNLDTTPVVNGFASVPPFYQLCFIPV
Sequence of Voltage-gated inwardly rectifying potassium channel KCNH2 (Homo sapiens) (Q12809 whole entry, looked up): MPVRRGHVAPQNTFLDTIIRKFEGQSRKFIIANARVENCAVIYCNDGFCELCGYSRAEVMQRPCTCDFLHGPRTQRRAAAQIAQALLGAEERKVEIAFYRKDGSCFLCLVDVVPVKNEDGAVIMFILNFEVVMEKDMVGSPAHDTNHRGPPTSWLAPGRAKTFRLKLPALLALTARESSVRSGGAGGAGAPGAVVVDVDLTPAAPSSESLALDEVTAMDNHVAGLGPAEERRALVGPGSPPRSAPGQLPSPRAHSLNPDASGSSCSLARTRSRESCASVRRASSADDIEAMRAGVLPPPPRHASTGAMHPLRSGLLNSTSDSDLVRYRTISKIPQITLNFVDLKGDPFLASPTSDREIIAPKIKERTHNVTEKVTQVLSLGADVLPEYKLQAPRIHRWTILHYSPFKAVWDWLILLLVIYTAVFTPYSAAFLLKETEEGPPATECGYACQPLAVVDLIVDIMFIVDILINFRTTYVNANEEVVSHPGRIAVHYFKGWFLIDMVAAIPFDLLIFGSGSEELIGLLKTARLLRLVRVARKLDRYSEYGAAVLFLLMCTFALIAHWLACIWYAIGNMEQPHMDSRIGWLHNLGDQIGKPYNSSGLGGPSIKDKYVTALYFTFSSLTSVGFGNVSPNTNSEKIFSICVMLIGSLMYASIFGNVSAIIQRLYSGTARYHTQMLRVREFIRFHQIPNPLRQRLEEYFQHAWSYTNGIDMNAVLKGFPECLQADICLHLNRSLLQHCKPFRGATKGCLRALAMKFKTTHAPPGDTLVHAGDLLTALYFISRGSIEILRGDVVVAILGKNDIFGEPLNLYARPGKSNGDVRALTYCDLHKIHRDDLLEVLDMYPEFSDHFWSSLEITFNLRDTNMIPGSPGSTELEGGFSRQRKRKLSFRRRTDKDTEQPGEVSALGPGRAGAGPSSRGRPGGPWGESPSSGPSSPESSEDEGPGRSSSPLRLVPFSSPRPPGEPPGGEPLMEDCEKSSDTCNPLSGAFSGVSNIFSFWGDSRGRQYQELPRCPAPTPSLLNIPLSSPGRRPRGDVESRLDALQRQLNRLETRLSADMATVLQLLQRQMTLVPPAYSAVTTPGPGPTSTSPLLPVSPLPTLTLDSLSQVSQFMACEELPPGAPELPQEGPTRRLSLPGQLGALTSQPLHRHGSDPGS
Sequence of Acetylcholinesterase (Homo sapiens) (P22303 whole entry, looked up): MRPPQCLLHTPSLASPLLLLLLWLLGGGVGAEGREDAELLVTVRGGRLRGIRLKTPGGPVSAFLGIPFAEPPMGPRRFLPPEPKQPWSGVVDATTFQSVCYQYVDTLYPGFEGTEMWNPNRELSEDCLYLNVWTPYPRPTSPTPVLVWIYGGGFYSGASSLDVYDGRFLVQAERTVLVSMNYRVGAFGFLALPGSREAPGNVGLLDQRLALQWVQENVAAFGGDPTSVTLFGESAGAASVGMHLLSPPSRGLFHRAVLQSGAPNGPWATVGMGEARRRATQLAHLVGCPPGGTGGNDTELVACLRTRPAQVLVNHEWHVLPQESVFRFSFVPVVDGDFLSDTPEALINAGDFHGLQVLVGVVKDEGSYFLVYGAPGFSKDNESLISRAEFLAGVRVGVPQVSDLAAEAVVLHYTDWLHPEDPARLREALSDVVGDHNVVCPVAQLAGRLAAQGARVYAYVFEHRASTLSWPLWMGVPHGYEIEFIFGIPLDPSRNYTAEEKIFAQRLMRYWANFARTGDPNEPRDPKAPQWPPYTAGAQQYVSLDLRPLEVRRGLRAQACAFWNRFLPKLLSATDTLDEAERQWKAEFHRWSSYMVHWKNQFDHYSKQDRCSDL
Sequence of Cytochrome P450 1A2 (Homo sapiens) (P05177 whole entry, looked up): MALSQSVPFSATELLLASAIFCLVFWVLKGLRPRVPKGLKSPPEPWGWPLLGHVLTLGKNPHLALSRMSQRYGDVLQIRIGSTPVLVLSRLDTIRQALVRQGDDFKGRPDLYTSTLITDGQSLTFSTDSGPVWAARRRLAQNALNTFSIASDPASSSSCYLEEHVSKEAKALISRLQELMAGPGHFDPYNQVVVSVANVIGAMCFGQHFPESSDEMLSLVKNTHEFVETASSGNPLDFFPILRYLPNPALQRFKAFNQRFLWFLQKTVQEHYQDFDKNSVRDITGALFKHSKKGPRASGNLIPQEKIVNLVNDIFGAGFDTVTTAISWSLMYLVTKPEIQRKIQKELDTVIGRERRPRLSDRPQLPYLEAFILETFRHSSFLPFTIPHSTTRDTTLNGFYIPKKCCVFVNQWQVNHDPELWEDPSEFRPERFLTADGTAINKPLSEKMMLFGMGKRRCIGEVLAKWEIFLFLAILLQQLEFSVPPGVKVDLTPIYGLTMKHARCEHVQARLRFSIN
Sequence of Cytochrome P450 2C19 (Homo sapiens) (P33261 whole entry, looked up): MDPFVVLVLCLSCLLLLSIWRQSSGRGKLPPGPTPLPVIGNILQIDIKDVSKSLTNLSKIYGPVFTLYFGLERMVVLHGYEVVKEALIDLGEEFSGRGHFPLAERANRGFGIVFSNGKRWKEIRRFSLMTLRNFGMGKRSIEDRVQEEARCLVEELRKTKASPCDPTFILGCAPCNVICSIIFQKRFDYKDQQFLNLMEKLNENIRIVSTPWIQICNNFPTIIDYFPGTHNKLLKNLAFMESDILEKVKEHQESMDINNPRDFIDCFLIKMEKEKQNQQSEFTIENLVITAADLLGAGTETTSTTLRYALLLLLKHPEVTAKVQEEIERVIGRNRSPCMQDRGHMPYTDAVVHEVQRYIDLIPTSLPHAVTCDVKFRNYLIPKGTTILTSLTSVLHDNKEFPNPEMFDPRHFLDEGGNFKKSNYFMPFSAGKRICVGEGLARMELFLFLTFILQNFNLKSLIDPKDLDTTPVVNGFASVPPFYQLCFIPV
Sequence of Cytochrome P450 2D6 (Homo sapiens) (P10635 whole entry, looked up): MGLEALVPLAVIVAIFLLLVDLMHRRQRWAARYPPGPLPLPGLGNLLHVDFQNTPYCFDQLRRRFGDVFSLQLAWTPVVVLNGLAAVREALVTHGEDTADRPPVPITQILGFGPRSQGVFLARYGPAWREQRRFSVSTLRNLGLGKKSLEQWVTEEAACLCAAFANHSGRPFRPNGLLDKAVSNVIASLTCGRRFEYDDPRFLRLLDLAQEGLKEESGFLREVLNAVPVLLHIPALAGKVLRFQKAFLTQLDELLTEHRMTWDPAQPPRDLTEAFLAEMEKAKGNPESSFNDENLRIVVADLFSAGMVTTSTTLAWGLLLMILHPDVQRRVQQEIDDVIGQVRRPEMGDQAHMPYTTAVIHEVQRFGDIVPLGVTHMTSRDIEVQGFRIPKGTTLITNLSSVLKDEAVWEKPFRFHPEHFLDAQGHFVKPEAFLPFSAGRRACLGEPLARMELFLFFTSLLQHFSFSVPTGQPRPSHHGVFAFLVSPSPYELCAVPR

For `CCN(CC)c1nc(C)cc(OP(=S)(OC)OC)n1`, the values for the Potency in assay [1], in assay [2] and in assay [3] were 0.178 µM (active), 22.4 µM (active) and 2.24 µM (active), respectively.
On to `COc1ccc2c(c1OC)CN1CCc3cc4c(cc3C1C2)OCO4` (stereo not given), for which the Potency in assay [4] was 1.38 µM (active); in assay [1] it was 0.977 µM (active); in assay [2] it was 30.9 µM (active); in assay [5], 15.5 µM (active).
Take `CCN(Cc1ccc(Cl)nc1)/C(=C/[N+](=O)[O-])NC`: the Potency entry in assay [6], in assay [7], in assay [1], in assay [2], in assay [8] and in assay [3] was “inactive” each time.
As to `Clc1ccccc1N1CCNCC1`, in assay [7], the Potency was 9.77 µM (active). Moreover, the Potency entry in assay [2], in assay [8] and in assay [3] was “inactive” each time.
As for `CCOP(=O)(N=C1SCCS1)OCC`, the Potency entry in assay [6], in assay [1], in assay [2], in assay [5], in assay [8] and in assay [3] was “inactive” each time.
Take `Nc1c(Br)cc([N+](=O)[O-])cc1[N+](=O)[O-]`: the Potency in assay [1] was 50.8 µM (active). Further, the Potency entry in assay [2], in assay [8] and in assay [3] was “inactive” each time.
`CC1(C)COP(Oc2ccccc2)OC1`: the Potency entry in assay [4], in assay [1], in assay [2], in assay [8] and in assay [3] was “inactive” each time.
Consider `O=C(Cc1ccccc1)OCc1ccccc1`, for which the Potency result in assay [4], in assay [8] and in assay [3] was “inactive” each time. The Potency is 10.1 µM (active) in assay [1] and 18 µM (active) in assay [5].
For the compound `O=C1c2ccccc2C(=O)c2ccccc21`, the activity change, negative = inhibition in assay [4] was 3.86% [at 23.8 µM]; in assay [1], 10.7% [at 23.6 µM]; in assay [2] it was 2.12% [at 23.6 µM]; in assay [8] it was 3.3% [at 15.8 µM]; in assay [3], 15.9% [at 23.6 µM]. The Potency in assay [5] is 0.177 µM (active).
`OCCBr`: the Potency result in assay [4], in assay [1], in assay [2], in assay [8] and in assay [3] was “inactive” in each case.
Consider `CCN(CC)C(=O)[C@@H]1C=C2c3cccc4[nH]cc(c34)C[C@H]2N(C)C1`, for which the Potency was 58.7 µM (active) in assay [4], 0.466 µM (active) in assay [7] and 82.8 µM (active) in assay [3]. Further, the Potency result in assay [8] was “inactive”.
`Cc1ccccc1CO[C@@H]1C[C@@]2(C(C)C)CC[C@]1(C)O2`: the Potency result in assay [4] and in assay [8] was “inactive” each time. The Potency was 22.4 µM (active) in assay [2], 20 µM (active) in assay [5] and 3.99 µM (active) in assay [3].
Take `C[C@@H]1CN(C2CCC(C#N)(c3ccc(F)cc3)CC2)CC[C@]1(C(=O)O)c1ccccc1` (stereo not given in full): the Potency entry in assay [4], in assay [1], in assay [2], in assay [5] and in assay [3] was “inactive” each time.
As to `COC(=O)C(C)Oc1ccc(Oc2ccc(Cl)cc2Cl)cc1` (stereo not given), the Potency entry in assay [4] and in assay [3] was “inactive” each time. Further, the results for the Potency in assay [2] and in assay [8] were 31.7 µM (active) and 38.9 µM (active), respectively.
As to `CCOP(=S)(OCC)Oc1nc(Cl)n(C(C)C)n1`, the Potency is 0.252 µM (active) in assay [1], 5.03 µM (active) in assay [2], 2.24 µM (active) in assay [5] and 1.59 µM (active) in assay [3]. Moreover, in assay [8], the Potency entry is “inactive”.
With `CCOC(=O)/C=C(C)/C=C/C[C@@H](C)CCCC(C)C`, the Potency result in assay [4] is “inactive”. In assay [2], the Potency is 15.9 µM (active).
As for `O=C(N[C@H]1CN2CCC1CC2)c1cc2ccoc2cn1`, the Potency entry in assay [6], in assay [1], in assay [5], in assay [8] and in assay [3] was “inactive” throughout. For the same compound, the Potency in assay [7] was 28.3 µM (active).
As to `CCC(Cl)[N+](=O)[O-]` (stereo not given), the Potency result in assay [4], in assay [2], in assay [8] and in assay [3] was “inactive” each time.
For the compound `CC(N)=S`, the Potency result in assay [4], in assay [8] and in assay [3] was “inactive” throughout. The Potency in assay [1] is 71 µM (active).
Regarding `CC1=NNC(=O)N(/N=C/c2cccnc2)C1`, the Potency result in assay [4], in assay [7], in assay [8] and in assay [3] was “inactive” in each case. Moreover, the Potency in assay [5] is 35.6 µM (active).
For the compound `[As]#[In]`, the Potency result in assay [4], in assay [7], in assay [8] and in assay [3] was “inactive” each time.
Take `Fc1cc(Br)ccc1CBr`: the Potency result in assay [6], in assay [7], in assay [1], in assay [2], in assay [8] and in assay [3] was “inactive” throughout.
Turning to `CNC(=O)N(C)c1nc2ccccc2s1`, the Potency entry in assay [4] and in assay [8] was “inactive” in each case. In addition, the Potency was 39.9 µM (active) in assay [1], 39.9 µM (active) in assay [2] and 2.52 µM (active) in assay [5].
Turning to `O=c1oc2ccccc2c(O)c1C1CCCc2ccccc21` (stereo not given), the Potency entry in assay [4] and in assay [8] was “inactive” throughout. The Potency is 3.99 µM (active) in assay [2] and 31.7 µM (active) in assay [3].
As for `Nc1ccccc1Cl`, the Potency result in assay [4], in assay [1], in assay [2] and in assay [3] was “inactive” throughout.
In the case of `CN1C[C@@H](NS(=O)(=O)N(C)C)C[C@@H]2c3cccc4c3c(cn4C)C[C@H]21`, the Potency entry in assay [7], in assay [1], in assay [2], in assay [5], in assay [8] and in assay [3] was “inactive” throughout.
On to `C[C@]12CC[C@H]3[C@@H](CC=C4C[C@@H](O)CC[C@@]43C)[C@@H]1CC[C@@H]2O`, for which the Potency result in assay [8] was “inactive”.
Regarding `CC(C)CC(N(C)C)C1(c2ccc(Cl)cc2)CCC1` (stereo not given), in assay [7], the Potency is 4.36 µM (active). For the same compound, the Potency entry in assay [2] and in assay [5] was “inactive” throughout.
For `COc1ccc(C(=O)N2CCCC2=O)cc1`, in assay [8], the Potency entry is “inactive”.
In the case of `ClCC(Cl)Cl`, the Potency result in assay [6], in assay [1], in assay [2], in assay [8] and in assay [3] was “inactive” throughout.
`CC(C)[N+](=O)[O-]`: the Potency result in assay [4], in assay [2], in assay [8] and in assay [3] was “inactive” throughout.
